Records with an inconclusive call do not appear. Activity calls are given as the source filed them. Calls follow the shape of the dose curve; as a rule, active = well fitted activation curve with a large enough effect in the repeat runs; inconclusive = weak or mixed curves; inactive = no such curve, though single readings can be large or run the other way. Non-standard residues stand in square brackets, D forms with d. Residues, ends and D or L forms follow the SMILES beside them. pGlu = O=C1CC[C@@H](C(=O)O)N1
Target: Nuclear receptor subfamily 1 group I member 2 (Rattus norvegicus) (UniProt Q9R1A7)
Sequence (Q9R1A7 whole entry, looked up): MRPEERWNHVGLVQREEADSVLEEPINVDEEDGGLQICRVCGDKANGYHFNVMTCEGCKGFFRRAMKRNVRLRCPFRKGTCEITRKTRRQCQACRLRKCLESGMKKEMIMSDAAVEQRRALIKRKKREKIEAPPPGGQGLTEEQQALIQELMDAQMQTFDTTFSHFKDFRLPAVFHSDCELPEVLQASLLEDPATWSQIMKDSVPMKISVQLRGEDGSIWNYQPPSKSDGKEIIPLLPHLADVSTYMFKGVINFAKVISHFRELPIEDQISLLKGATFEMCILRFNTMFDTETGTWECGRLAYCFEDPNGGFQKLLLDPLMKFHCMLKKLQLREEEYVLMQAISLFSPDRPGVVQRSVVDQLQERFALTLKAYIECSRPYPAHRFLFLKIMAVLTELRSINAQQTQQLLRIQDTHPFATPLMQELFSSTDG
Experiment: Rat pregnane X receptor (rPXR) activation by small molecules, qHTS assay (AID 1346983); also: nearly all actives have a fitted effect of over 20% in size
Details: rPXR luciferase reporter cells, One-Glo luminescence, 24 h; max activation: active compounds read high
Excerpt: National Center for Advancing Translational Sciences [NCATS] NIH Chemical Genomics Center [NCGC] U.S. Environmental Protection Agency [EPA] National Institutes of Environmental Health Sciences [NIEHS] National Toxicology Program [NTP] Assay overview: The Pregnane X receptor (PXR), a ligand activated nuclear receptor plays a critical role in the regulation of genes involved in drug metabolism and transporters. PXR binds xenobiotics and when compounds interact with PXR produces enhanced expression of CYP3A genes. In humans PXR activation and CYP3A4 induction can be problematic due to their interactions with co-medicated drugs and decrease their efficacy or increase their own metabolism. However, there are known species-specific differences with regard to PXR activation that should be taken into account when animal PXR data are extrapolated to humans. A cell based rat PXR (rPXR) assay (developed by Puracyp, Inc., CA) was used to assess the activation of rPXR.
Assay Protocol Summary: rPXR cells were dispensed at 2,000 per well in 5uL of assay medium into white, solid-bottom 1536-well plates using a Multidrop Combi dispenser (Thermo Scientific). The assay plates were incubated at 37 C for 5hr before transferring 23 nL of test compounds dissolved in DMSO and positive control via Pintool station (Wako). The assay plates were incubated at 37 C for 24 hr. Then 5ul One-Glo assay reagent (Promega) was added to each plate by a Flying Reagent Dispenser (FRD, Aurora Discovery) and following 30 min incubation at room temperature, luciferase activity was quantified on a ViewLux plate reader (Perkin Elmer).
% is scaled to controls: 0 for no effect and ±100 for the full control effect; potency is read from the fitted curve at half-maximal effect.

| Structure (SMILES) | max activation | Potency |
| --- | --- | --- |
| Cn1c(=O)c2c(ncn2CCOC(=O)C(C)(C)Oc2ccc(Cl)cc2)n(C)c1=O | -1.7% (inactive) | – |
| COC(=O)C1=C(C#N)NC(C)=C(C(=O)OC(C)C)C1c1cccc([N+](=O)[O-])c1 (stereo not given) | – | 7.94 µM (active) |
| COC(F)(F)C(Cl)Cl | 0.553% (inactive) | – |
| CC1(O)CCC(C(C)(C)O)CC1 (stereo not given) | -1.3% (inactive) | – |
| CN[C@@H]1[C@H](O[C@H]2[C@H](O[C@H]3[C@H](O)[C@@H](O)[C@H](N=C(N)N)[C@@H](O)[C@@H]3N=C(N)N)O[C@@H](C)[C@]2(O)C=O)O[C@@H](CO)[C@H](O)[C@H]1O | -1.83% (inactive) | – |
| CNc1cc(OC)c(C(=O)N[C@H]2CCN(Cc3ccccc3)[C@H]2C)cc1Cl | -1.71% (inactive) | – |
| COc1ccc2cc([C@H](C)CO)ccc2c1 | -2.68% (inactive) | – |
| COC(=O)[C@@H](N)CS | 0.531% (inactive) | – |
| C[C@]12CCC(=O)C[C@@H]1CC[C@@H]1[C@@H]2CC[C@]2(C)C=CC[C@@H]12 | -0.035% (inactive) | – |
| CN1CCN(C(c2ccccc2)c2ccc(Cl)cc2)CC1 (stereo not given) | -0.288% (inactive) | – |
| CCN(CC)CCOc1ccc2nc(N(C)C)sc2c1 | 2.91% (inactive) | – |
| O=C1C(=O)c2ncccc2-c2cccnc21 | -3.81% (inactive) | – |
| O=C(OCc1ccccc1)c1cccnc1 | 6.76% (inactive) | – |
| CCSc1ccc2c(c1)N(CCCN1CCN(C)CC1)c1ccccc1S2 | -0.528% (inactive) | – |
| CN1c2cc(O)c(N=NC(N)=O)cc2CC1S(=O)(=O)O (stereo not given) | 0.153% (inactive) | – |
| CC1=C[C@H](O)CC(C)(C)[C@H]1/C=C/C(C)=C/C=C/C(C)=C/C=C/C=C(C)/C=C/C=C(C)/C=C/C1=C(C)C[C@@H](O)CC1(C)C | 0.35% (inactive) | – |
| CO[C@H]1C[C@@H]2CC[C@@H](C)[C@@](O)(O2)C(=O)C(=O)N2CCCC[C@H]2C(=O)O[C@H]([C@H](C)C[C@@H]2CC[C@@H](OC(=O)C(C)(CO)CO)[C@H](OC)C2)CC(=O)[C@H](C)/C=C(\C)[C@@H](O)[C@@H](OC)C(=O)[C@H](C)C[C@H](C)/C=C/C=C/C=C/1C | 0.976% (inactive) | – |
| C[C@]12C=CC(=O)N[C@@H]1CC[C@@H]1[C@@H]2CC[C@]2(C)[C@@H](C(=O)Nc3cc(C(F)(F)F)ccc3C(F)(F)F)CC[C@@H]12 | -1.05% (inactive) | – |
| O=C1NCCN1c1ncc([N+](=O)[O-])s1 | -1.52% (inactive) | – |
| CC1=C(/C=C/C(C)=C/C=C/C(C)=C/C=C/C=C(C)/C=C/C=C(C)/C=C/C2=C(C)C(=O)CCC2(C)C)C(C)(C)CCC1=O | -3.2% (inactive) | – |

| Structure (SMILES) | max activation | Potency |
| --- | --- | --- |
| C[C@H](N)C(=O)N[C@@H](C)P(=O)(O)O | -2.51% (inactive) | – |
| COc1ccc(C[C@H](N)C(=O)N[C@H]2[C@@H](O)[C@H](n3cnc4c(N(C)C)ncnc43)O[C@@H]2CO)cc1 | -3.7% (inactive) | – |
| O=C(O)[C@H]1/C(=C/CO)O[C@@H]2CC(=O)N21 | -2.31% (inactive) | – |
| CC(=O)Nc1ccc(NC(=S)NC(=O)c2ccc(C(C)(C)C)cc2)cc1 | -2.69% (inactive) | – |
| CCCCCCCCCCCC(=O)OC[C@@H](O)C1OC[C@H](O)[C@H]1O (stereo not given in full) | -2.81% (inactive) | – |
| Nc1nc2c(c(=O)[nH]1)N(C=O)C(CNc1ccc(C(=O)N[C@@H](CCC(=O)O)C(=O)O)cc1)CN2 (stereo not given in full) | 3.43% (inactive) | – |
| CCCCCCCCCCCCCCCCCC(=O)OCC(C)O (stereo not given) | -10.2% (inactive) | – |
| CC(C)(C)CC(C)(C)c1cc(Cc2cc(C(C)(C)CC(C)(C)C)cc(-n3nc4ccccc4n3)c2O)c(O)c(-n2nc3ccccc3n2)c1 | -3.34% (inactive) | – |
| CCCCC/C=C\C/C=C\C/C=C\CCCCC(=O)O | -0.879% (inactive) | – |
| CC1(C)S[C@@H]2[C@H](NC(=O)[C@H](NC(=O)N3CCN(S(C)(=O)=O)C3=O)c3ccccc3)C(=O)N2[C@H]1C(=O)O | -9.82% (inactive) | – |
| CCC(=O)O[C@]1(C(=O)CCl)[C@@H](C)C[C@H]2[C@@H]3C[C@H](F)C4=CC(=O)C=C[C@]4(C)[C@@]3(F)[C@@H](O)C[C@@]21C | – | 0.447 µM (active) |
| C=CCN1CCCC1CNC(=O)c1cc(S(N)(=O)=O)cc(OC)c1OC (stereo not given) | -5.9% (inactive) | – |
| CC[C@H](C)[C@H](NC(=O)[C@H](Cc1ccccc1)NC(=O)[C@H](C)NC(=O)[C@H](CC(=O)O)NC(=O)[C@H](CCCCN)NC(=O)[C@H](CO)NC(=O)[C@@H]1CCCN1C(=O)[C@@H]1CCC(=O)N1)C(=O)NCC(=O)N[C@@H](CC(C)C)C(=O)N[C@@H](CCSC)C(N)=O ([pGlu]PSKDAFIGLM-NH2) | -3.14% (inactive) | – |
| C[C@]12CCC(=O)C=C1CC[C@@H]1[C@@H]2[C@@H](O)C[C@@]2(C)[C@H]1CC[C@]2(O)C(=O)COP(=O)(O)O | 11.6% (inactive) | – |
| CO/N=C(\C(=O)N[C@@H]1C(=O)N2C(C(=O)O)=C(CSc3nnnn3C)CS[C@H]12)c1csc(N)n1 | -3.46% (inactive) | – |
| CS(=O)(=O)c1ccc(C2=C(c3ccccc3)C(=O)OC2)cc1 | -0.681% (inactive) | – |
| CCCC(=O)Nc1c(I)cc(I)c(CC(CC)C(=O)O)c1I (stereo not given) | -4.56% (inactive) | – |
| COc1cc([C@@H]2c3cc4c(cc3C(O[C@@H]3O[C@@H]5COC(c6cccs6)O[C@H]5[C@H](O)[C@H]3O)C3COC(=O)[C@@H]32)OCO4)cc(OC)c1O (stereo not given in full) | – | 28.2 µM (active) |
| Cn1c(O)c(N=NC(N)=S)c2ccccc21 | 1.06% (inactive) | – |
| CC[C@H](C)[C@@H]1NC(=O)[C@H](Cc2ccc(O)cc2)NC(=O)[C@@H](N)CSSC[C@@H](C(=O)N2CCC[C@H]2C(=O)N[C@@H](CC(C)C)C(=O)NCC(N)=O)NC(=O)[C@H](CC(N)=O)NC(=O)[C@H](CCC(N)=O)NC1=O | 0.0402% (inactive) | – |

— PubChem BioAssay (Tox21)
